Eleven molecules from ChEMBL document CHEMBL3988442, “University of Dundee, Small-Polar-MMV Screening Library” (2021) can be followed below.

For some of these results: Results with a measured potency or affinity are listed apart.

What all share (set-up): scale not given: direction of the effect not stated beside the values
Assay [1] has as its target Protein translocase subunit SecA (Escherichia coli (strain K12)) (UniProt P10408). In words: Assay to Identify E. coli SecA ATPase Inhibitors. The note with it: 30 µM. In kind it is functional.
The target of assay [2] is T1, Ubiquitin-activating enzyme e1, putative (Leishmania donovani (strain BPK282A1)) (UniProt E9BSI1).
T1 sequence (whole entry): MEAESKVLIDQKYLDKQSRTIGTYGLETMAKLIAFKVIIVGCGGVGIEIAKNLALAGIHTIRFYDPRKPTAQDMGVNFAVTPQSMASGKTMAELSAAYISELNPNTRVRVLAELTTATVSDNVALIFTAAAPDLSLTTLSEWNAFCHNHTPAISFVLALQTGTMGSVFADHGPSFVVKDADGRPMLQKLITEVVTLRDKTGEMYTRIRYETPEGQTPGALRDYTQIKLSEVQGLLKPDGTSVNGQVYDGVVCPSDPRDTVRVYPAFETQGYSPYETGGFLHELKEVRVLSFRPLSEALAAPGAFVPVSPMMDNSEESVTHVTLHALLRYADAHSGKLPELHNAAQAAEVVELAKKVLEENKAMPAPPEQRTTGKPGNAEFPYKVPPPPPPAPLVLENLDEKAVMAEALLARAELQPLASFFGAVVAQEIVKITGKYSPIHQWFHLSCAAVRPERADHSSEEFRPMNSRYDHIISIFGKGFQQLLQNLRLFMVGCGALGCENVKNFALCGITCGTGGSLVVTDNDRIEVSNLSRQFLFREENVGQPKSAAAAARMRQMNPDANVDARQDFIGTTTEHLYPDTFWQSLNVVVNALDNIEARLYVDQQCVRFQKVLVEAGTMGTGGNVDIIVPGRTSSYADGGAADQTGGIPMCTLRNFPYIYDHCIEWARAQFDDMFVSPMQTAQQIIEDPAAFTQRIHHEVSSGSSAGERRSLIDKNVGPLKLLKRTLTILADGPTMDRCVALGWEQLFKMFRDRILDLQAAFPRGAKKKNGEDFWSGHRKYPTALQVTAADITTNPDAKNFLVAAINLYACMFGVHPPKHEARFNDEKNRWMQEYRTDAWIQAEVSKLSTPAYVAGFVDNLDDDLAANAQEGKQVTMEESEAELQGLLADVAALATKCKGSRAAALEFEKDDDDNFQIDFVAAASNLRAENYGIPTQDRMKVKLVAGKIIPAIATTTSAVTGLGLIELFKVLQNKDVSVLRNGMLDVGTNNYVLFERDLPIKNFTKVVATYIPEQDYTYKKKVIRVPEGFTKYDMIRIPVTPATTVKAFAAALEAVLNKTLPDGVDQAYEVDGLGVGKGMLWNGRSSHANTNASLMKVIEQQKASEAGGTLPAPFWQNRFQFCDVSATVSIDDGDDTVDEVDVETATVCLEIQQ
Put plainly: Leishmania donovani Ubiquitin Activating Enzyme (LdE1). It counts as functional. The note with it: 30 µM.

Assay [3] addresses AMP-activated protein kinase, AMPK (Homo sapiens) (UniProt P54646+O43741+P54619+Q9UGJ0+Q9Y478+Q13131+Q9UGI9). In words: AMP-dependent Kinase enzyme assay. An in vitro enzyme assay that detects ADP turnover that is directly proportional to AMPK activity. This uses naive AMPK that is activated during the assay with MK-8722. It counts as functional. To be noted: 30 µM.
For assay [4], the target named is Sialic acid-binding Ig-like lectin 9 (Homo sapiens) (UniProt Q9Y336). Put plainly: Hs-Siglec9 ALPHAscreen SOP 20170721. To be noted: 10 µM.
Sialic acid-binding Ig-like lectin 9 (Homo sapiens), sequence (Q9Y336 whole entry): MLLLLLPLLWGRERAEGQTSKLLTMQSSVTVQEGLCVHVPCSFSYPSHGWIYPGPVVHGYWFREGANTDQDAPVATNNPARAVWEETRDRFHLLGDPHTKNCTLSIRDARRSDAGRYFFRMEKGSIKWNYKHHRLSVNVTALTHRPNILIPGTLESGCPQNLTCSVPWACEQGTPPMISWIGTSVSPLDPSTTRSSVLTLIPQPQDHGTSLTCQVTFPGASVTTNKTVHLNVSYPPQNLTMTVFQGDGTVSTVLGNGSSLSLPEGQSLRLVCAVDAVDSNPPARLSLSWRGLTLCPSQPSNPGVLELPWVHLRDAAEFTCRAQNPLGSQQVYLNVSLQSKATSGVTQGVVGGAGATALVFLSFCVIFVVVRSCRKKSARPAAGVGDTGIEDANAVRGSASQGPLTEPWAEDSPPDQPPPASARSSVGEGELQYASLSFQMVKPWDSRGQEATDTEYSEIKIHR
The test system of assay [5] is Trypanosoma cruzi. In words: Trypanosoma cruzi phosphomannomutase and mannose-1-phosphate guanylyltransferase assay. It counts as functional. The note with it: 10 µM.
For assay [6], the target named is T2, Arginase-2, mitochondrial (Homo sapiens) (UniProt P78540).
T2 sequence (whole entry): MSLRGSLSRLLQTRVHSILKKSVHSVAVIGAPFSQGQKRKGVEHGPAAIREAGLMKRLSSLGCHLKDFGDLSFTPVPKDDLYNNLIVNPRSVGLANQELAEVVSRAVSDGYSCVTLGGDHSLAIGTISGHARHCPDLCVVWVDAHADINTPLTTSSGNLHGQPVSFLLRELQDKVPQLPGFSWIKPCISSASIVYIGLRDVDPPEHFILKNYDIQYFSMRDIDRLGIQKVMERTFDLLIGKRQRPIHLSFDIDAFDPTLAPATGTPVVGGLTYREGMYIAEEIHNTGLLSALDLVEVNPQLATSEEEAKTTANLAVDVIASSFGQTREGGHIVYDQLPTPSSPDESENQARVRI
Put plainly: in vitro enzyme assay to detect the production of urea directly proportional to the activity of Arginase II. Further: in the data most compounds retested in dose-response had high values. It counts as functional. The note with it: 33.3 µM.

The target of assay [7] is T3, Proteasome subunit beta (Trypanosoma cruzi) (UniProt O96673).
T3 sequence (whole entry): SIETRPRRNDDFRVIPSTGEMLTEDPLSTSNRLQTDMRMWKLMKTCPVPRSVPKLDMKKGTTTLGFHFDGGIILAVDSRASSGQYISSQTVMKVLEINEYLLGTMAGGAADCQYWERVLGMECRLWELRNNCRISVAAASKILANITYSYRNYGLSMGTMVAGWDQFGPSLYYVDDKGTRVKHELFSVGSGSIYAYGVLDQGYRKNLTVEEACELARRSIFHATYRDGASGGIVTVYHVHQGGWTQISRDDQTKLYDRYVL
Put plainly: Trypanosoma cruzi proteasome chymotrypsin-like activity (TcProtChymo) assay. Further: in the data most compounds retested in dose-response had high values. In kind it is functional. The note with it: 9.37 µM.

For assay [8], the species on record is Homo sapiens. In words: To identify inhibition of the IFN signalling (Jak-Stat) pathway via expression of an eGFP reporter gene under the control of an IFN-stimulated response element (ISRE) containing MxA promoter. To be noted: 30 µM. It counts as functional. (In a reporter assay the amount or activity of a reporter protein is the signal.)
Assay [9] deals with T4, Tyrosyl-tRNA synthetase, putative (Trypanosoma cruzi (strain CL Brener)) (UniProt Q4DSP6).
T4 sequence (whole entry): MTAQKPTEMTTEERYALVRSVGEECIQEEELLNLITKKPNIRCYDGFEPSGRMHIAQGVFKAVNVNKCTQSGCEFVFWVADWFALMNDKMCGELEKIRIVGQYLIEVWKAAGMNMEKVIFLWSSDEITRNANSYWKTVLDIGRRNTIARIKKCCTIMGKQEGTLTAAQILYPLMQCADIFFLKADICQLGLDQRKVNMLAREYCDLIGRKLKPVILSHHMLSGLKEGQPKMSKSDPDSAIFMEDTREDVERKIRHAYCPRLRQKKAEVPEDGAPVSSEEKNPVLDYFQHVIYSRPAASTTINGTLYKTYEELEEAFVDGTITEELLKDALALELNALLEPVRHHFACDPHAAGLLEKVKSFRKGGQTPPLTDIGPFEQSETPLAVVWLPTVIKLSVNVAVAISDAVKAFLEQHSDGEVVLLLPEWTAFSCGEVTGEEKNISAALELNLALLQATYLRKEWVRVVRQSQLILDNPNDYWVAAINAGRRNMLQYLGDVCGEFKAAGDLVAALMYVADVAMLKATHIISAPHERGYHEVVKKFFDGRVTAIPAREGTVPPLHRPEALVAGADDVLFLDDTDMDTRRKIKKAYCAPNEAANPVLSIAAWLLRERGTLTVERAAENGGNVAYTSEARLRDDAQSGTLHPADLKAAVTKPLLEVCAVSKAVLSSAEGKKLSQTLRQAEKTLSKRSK
In words: Trypanosoma cruzi tyrosyl tRNA synthetase (TcYRS) _High Tyrosine SOP. Further: in the data most compounds retested in dose-response had high values. It counts as functional. To be noted: 30 µM.

Assay [10] deals with T4, Tyrosyl-tRNA synthetase, putative (Trypanosoma cruzi (strain CL Brener)). In words: Trypanosoma cruzi tyrosyl tRNA synthetase (TcYRS) SOP. In kind it is functional. To be noted: 30 µM.
The target in assay [11] is Chromo domain-containing protein 1 (Saccharomyces cerevisiae (strain ATCC 204508 / S288c) (Baker's yeast)) (UniProt P32657). In words: ScCHD-1 Enzyme Inhibition Assay. Further: in the data most compounds retested in dose-response had high values. In kind it is functional. To be noted: 30 µM.
Chromo domain-containing protein 1 (Saccharomyces cerevisiae (strain ATCC 204508 / S288c) (Baker's yeast)), sequence (P32657 whole entry, the tested form may be a part): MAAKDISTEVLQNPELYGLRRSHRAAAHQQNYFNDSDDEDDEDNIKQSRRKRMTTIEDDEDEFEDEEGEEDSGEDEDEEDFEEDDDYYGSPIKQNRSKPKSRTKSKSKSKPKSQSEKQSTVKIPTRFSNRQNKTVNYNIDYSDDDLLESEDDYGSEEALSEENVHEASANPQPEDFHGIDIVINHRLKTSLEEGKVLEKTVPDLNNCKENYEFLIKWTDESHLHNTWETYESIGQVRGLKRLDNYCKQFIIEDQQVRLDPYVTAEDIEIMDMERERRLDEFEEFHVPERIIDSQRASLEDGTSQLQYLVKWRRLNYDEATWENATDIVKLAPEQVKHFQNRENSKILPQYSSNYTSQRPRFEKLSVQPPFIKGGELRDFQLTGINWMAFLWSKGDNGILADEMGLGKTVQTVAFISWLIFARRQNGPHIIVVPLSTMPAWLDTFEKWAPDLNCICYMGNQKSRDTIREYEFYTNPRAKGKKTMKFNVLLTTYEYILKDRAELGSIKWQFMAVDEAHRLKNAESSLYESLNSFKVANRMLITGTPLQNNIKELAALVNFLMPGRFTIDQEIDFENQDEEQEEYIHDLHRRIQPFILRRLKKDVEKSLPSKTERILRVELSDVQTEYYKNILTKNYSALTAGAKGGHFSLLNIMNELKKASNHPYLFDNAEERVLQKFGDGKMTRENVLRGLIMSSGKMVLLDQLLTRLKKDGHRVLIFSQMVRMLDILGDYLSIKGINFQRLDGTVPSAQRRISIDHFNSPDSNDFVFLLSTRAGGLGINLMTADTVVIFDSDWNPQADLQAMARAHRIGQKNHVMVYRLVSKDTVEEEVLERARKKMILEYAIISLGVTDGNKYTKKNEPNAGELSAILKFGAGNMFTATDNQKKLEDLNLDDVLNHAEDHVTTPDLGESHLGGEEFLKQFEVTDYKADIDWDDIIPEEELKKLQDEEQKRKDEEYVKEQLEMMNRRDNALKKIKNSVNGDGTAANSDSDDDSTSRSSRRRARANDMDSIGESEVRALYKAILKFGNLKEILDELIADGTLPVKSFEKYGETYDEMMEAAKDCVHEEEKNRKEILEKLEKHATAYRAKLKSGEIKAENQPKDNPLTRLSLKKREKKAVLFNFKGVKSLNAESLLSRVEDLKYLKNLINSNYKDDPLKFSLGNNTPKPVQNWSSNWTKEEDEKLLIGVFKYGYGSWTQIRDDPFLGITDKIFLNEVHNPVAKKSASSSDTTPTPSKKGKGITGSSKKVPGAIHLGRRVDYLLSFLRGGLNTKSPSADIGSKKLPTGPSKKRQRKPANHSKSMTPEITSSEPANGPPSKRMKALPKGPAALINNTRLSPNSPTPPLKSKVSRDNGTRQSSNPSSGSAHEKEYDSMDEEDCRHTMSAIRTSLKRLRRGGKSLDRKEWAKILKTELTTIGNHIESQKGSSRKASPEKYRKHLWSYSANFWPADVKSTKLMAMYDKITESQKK

Protein translocase subunit SecA (Escherichia coli (strain K12)), sequence (P10408 whole entry): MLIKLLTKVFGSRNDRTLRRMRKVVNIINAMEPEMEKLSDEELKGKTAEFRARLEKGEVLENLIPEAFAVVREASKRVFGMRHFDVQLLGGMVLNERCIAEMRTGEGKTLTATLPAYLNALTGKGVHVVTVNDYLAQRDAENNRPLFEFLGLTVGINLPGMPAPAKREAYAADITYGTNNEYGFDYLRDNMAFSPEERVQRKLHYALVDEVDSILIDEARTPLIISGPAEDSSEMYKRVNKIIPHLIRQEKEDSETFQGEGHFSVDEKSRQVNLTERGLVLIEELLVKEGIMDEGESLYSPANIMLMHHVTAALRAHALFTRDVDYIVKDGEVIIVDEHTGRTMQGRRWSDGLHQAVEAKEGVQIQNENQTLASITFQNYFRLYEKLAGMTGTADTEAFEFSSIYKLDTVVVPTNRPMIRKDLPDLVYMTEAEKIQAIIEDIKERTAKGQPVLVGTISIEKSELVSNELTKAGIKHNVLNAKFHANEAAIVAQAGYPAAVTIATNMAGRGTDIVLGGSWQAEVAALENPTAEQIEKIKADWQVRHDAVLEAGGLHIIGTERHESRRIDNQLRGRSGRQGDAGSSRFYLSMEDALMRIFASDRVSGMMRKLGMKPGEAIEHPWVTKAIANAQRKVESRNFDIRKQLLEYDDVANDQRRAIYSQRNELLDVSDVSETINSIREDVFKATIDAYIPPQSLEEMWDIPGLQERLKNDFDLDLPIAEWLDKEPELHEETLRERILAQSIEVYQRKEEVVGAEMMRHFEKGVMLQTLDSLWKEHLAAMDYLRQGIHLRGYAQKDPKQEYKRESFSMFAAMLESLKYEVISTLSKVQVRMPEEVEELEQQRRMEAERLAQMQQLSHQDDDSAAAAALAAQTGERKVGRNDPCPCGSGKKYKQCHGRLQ

Regarding `COCCN1C[C@@H]2CN(c3ncccn3)C[C@@H]2C1=O`, the Percent Effect in assay [1] is -4.06%; in assay [2] it was 2.7%; in assay [3], 0.915%; in assay [4] it was -6.74%; in assay [5], -0.586%; in assay [6], -4.17%. The Percent Effect in [7] was 8.2%; in assay [8] it was -19.7%; in assay [9], 76.2%; in assay [10], -1.22%; in [11], 474%.
Turning to `CC(NC(=O)Cc1cccs1)c1nnc2n1CCCCC2` (stereo unspecified), the Percent Effect in assay [1] is -5.37%; in assay [2], 10.8%; in assay [3] it was 0.496%; in assay [4] it was 4.55%; in [5], 1.95%; in assay [6], -1.66%. Further, the Percent Effect was -7.54% in assay [7]; -0.0451% in assay [8]; 3.96% in assay [9]; 15.8% in assay [10]; 1.56% in assay [11].
As to `Cn1cc(CN2CCCC3(CCN(Cc4cccnc4)C3=O)C2)cn1` (stereo unspecified), the Percent Effect in assay [1] is -0.768%; in [2], 21.6%; in assay [3] it was -0.596%; in [4] it was -4.91%; in assay [5], 3.81%; in assay [6] it was 7.33%. Moreover, the Percent Effect was 14% in assay [7]; -9.12% in assay [8]; 1.08% in assay [9]; 12.8% in assay [10]; 1.58% in assay [11].
For the molecule `Cc1cccc(C)c1OCCC(=O)N1CCC(c2nncn2C)CC1`, the Percent Effect in assay [1] is -6.09%; in assay [2], 23.4%; in assay [3] it was 3.3%; in assay [4] it was 8.75%; in [5], 6.74%; in assay [6] it was -2.49%. Besides, the Percent Effect was 6.76% in [7]; 4.85% in assay [8]; 6.8% in assay [9]; 21.9% in assay [10]; -8.79% in assay [11].
On to `c1ccc(Cn2cc3c(n2)C(CNCc2ccco2)OCC3)nc1` (stereo unspecified), for which the Percent Effect in assay [1] is -3.96%; in [2], 2.7%; in assay [3], 0.188%; in assay [4], 3.43%; in assay [5], -4.49%; in [6], 4.17%. Moreover, the Percent Effect in assay [7] is 2.79%; in [8] it was -8.58%; in assay [9], 4.95%; in assay [10], 11%; in assay [11], -1.79%.
For the molecule `Cc1cnn(CCC(=O)N2CCN(c3ncccc3Cl)CC2)c1`, the Percent Effect in assay [1] is -2.22%; in [2], 3.8%; in assay [3], 10.2%; in assay [4] it was 2%; in assay [5], -4.21%; in assay [6], 1.94%. Further, the Percent Effect is 10.3% in [7]; 18.8% in assay [8]; 1.04% in assay [9]; 2.53% in [10]; -5.44% in assay [11].
As to `Cc1nccn1-c1cccc(C2CCCN(C3CCCCC3)C2)n1` (stereo unspecified), the Percent Effect is -7.63% in [1]; -4.05% in assay [2]; 3.56% in [3]; -0.877% in assay [4]; 2.17% in [5]; 4.41% in assay [6]. The Percent Effect was 14.8% in assay [7]; 2.91% in assay [8]; 22.6% in [9]; 27.3% in assay [10]; -10.9% in [11].
With `CC(NC(=O)N1CCCN(Cc2cccs2)CC1)c1cccnc1` (stereo unspecified), the Percent Effect in [1] is -0.761%; in assay [2], 18.4%; in assay [3] it was -1.54%; in [4] it was -0.0672%; in assay [5] it was 5.64%; in assay [6], 10.3%. For the same molecule, the Percent Effect in [7] is 8.02%; in assay [8], -11.5%; in assay [9] it was 5.39%; in [10], 21.9%; in assay [11], -12%.
On to `CC(C)NC(=O)Nc1ccc(CS(=O)(=O)C(C)(C)C)cc1`, for which the Percent Effect in assay [1] was -3.43%; in [2], 2.63%; in assay [3] it was 7.37%; in assay [4], 5.76%; in assay [5], -2.82%; in assay [6] it was -2.37%. Moreover, the Percent Effect is 23.1% in assay [7]; 7.3% in assay [8]; 2.13% in assay [9]; 10.4% in assay [10]; -2.88% in [11].
`CCOc1ccnc(N2CCN(C(=O)c3cn[nH]c3CC)CC2)n1`: the Percent Effect in [1] was -3.25%; in [2], 15.2%; in [3], -3.34%; in [4], 7.76%; in assay [5], 0.472%; in [6], -0.38%. The Percent Effect in assay [7] is -1.23%; in [8], 18.9%; in [9], 7.39%; in assay [10], 24.1%; in assay [11], -4.33%.
Turning to `CC(C)(C)c1nc(CN(Cc2cccs2)C2CCS(=O)(=O)C2)no1` (stereo unspecified), the Percent Effect was -1.36% in assay [1]; 21.1% in assay [2]; -5.34% in assay [3]; -2% in [4]; 4.76% in assay [5]; 1.44% in assay [6]. The Percent Effect was 5.67% in [7]; 26.2% in assay [8]; 6.4% in assay [9]; 25.9% in assay [10]; -8.43% in [11].
